# Laboratory results as given in the supplement of paper PMC8728848.
# The entries come from a sample that favours the strongest signals as a whole.
# Key:
# Assay in all cases: glycan array binding signal (z-score within array); higher = stronger binding
# Details in all cases: glycan notation: IUPAC condensed, linker removed
# [1] = molecular target: Fuc(a1-2)Gal(b1-3)GalNAc(b1-3)Gal
# Method in brief: (§1)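 The binding signal is a Z-score computed within each array. Data were drawn from 3228 arrays in the Consortium for Functional Glycomics database, restricted to those with a known protein sequence. Scores were averaged over arrays of the same protein sequence at different concentrations or buffers, and over linkers, and negative values can be taken as non-binding.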
# [2] = molecular target: Fuc(a1-2)Gal(b1-3)GlcNAc(b1-2)Man(a1-3)[Fuc(a1-2)Gal(b1-3)GlcNAc(b1-2)Man(a1-6)]Man(b1-4)GlcNAc(b1-4)[Fuc(a1-6)]GlcNAc
# Method in brief: as §1
# [3] = molecular target: Fuc(a1-2)Gal(b1-4)[Fuc(a1-3)]GlcNAc(b1-3)[Neu5Ac(a2-6)Gal(b1-4)GlcNAc(b1-6)]Gal(b1-4)Glc
# Method in brief: as §1
# [4] = molecular target: Fuc(a1-2)Gal6S(b1-4)Glc6S
# Method in brief: as §1
# [5] = molecular target: Fuc(a1-2)[Gal(a1-3)]Gal(b1-3)GlcNAc(b1-2)Man(a1-3)[Fuc(a1-2)[Gal(a1-3)]Gal(b1-3)GlcNAc(b1-2)Man(a1-6)]Man(b1-4)GlcNAc(b1-4)GlcNAc
# Method in brief: as §1
# [6] = molecular target: Fuc(a1-2)[Gal(a1-3)]Gal(b1-3)GlcNAc(b1-2)Man(a1-3)[Fuc(a1-2)[Gal(a1-3)]Gal(b1-3)GlcNAc(b1-2)Man(a1-6)]Man(b1-4)GlcNAc(b1-4)[Fuc(a1-6)]GlcNAc
# Method in brief: as §1
# [7] = molecular target: Fuc(a1-2)[Gal(a1-3)]Gal(b1-4)[Fuc(a1-3)]GlcNAc(b1-3)GalNAc
# Method in brief: as §1
# [8] = molecular target: Fuc(a1-2)[GalNAc(a1-3)]Gal(b1-4)Glc
# Method in brief: as §1
# [9] = molecular target: Fuc(a1-3)[Gal(b1-4)]GlcNAc
# Method in brief: as §1
# [10] = molecular target: Fuc(a1-3)[GalNAc(b1-4)]GlcNAc6S
# Method in brief: as §1
# [11] = molecular target: Fuc(b1-3)GlcNAc
# Method in brief: as §1
# [12] = molecular target: Gal(a1-3)Gal(b1-4)GlcNAc(b1-3)GalNAc
# Method in brief: as §1
# [13] = molecular target: Gal(a1-3)Gal(b1-4)[Fuc(a1-3)]GlcNAc(b1-2)Man(a1-3)[Gal(a1-3)Gal(b1-4)[Fuc(a1-3)]GlcNAc(b1-2)Man(a1-6)]Man(b1-4)GlcNAc(b1-4)GlcNAc
# Method in brief: as §1
# [14] = molecular target: Gal(a1-4)Gal(b1-3)GlcNAc(b1-2)Man(a1-3)[Gal(a1-4)Gal(b1-3)GlcNAc(b1-2)Man(a1-6)]Man(b1-4)GlcNAc(b1-4)GlcNAc
# Method in brief: as §1
# [15] = molecular target: Gal(a1-4)Gal(b1-4)GlcNAc(b1-3)Gal(b1-4)Glc
# Method in brief: as §1
# [16] = molecular target: Gal(b1-3)Gal(b1-4)GlcNAc
# Method in brief: as §1
# [17] = molecular target: Gal(b1-3)GalNAc(b1-3)Gal
# Method in brief: as §1
# [18] = molecular target: Gal(b1-3)GalNAc(b1-4)Gal(b1-4)Glc
# Method in brief: as §1
# [19] = molecular target: Gal(b1-3)GlcNAc(b1-2)Man
# Method in brief: as §1
# [20] = molecular target: Gal(b1-3)GlcNAc(b1-3)Gal(b1-4)GlcNAc(b1-2)[Gal(b1-3)GlcNAc(b1-3)Gal(b1-4)GlcNAc(b1-6)]Man(a1-6)[Gal(b1-3)GlcNAc(b1-3)Gal(b1-4)GlcNAc(b1-2)Man(a1-3)]Man(b1-4)GlcNAc(b1-4)[Fuc(a1-6)]GlcNAc
# Method in brief: as §1
# [21] = molecular target: Gal(b1-3)GlcNAc(b1-3)GalNAc
# Method in brief: as §1
# [22] = molecular target: Gal(b1-3)[Neu5Ac(b2-6)]GalNAc
# Method in brief: as §1
# [23] = molecular target: Gal(b1-4)GalNAc(b1-3)[Fuc(a1-2)]Gal(b1-4)GlcNAc
# Method in brief: as §1
# [24] = molecular target: Gal(b1-4)Glc6S
# Method in brief: as §1
# [25] = molecular target: Gal(b1-4)GlcNAc(b1-2)[Gal(b1-4)GlcNAc(b1-4)]Man(a1-3)[Gal(b1-4)GlcNAc(b1-2)[Gal(b1-4)GlcNAc(b1-6)]Man(a1-6)]Man(b1-4)GlcNAc(b1-4)GlcNAc
# Method in brief: as §1
# [26] = molecular target: Gal(b1-4)GlcNAc(b1-3)Gal(b1-4)GlcNAc(b1-2)Man(a1-3)[Gal(b1-4)GlcNAc(b1-3)Gal(b1-4)GlcNAc(b1-2)Man(a1-6)]Man(b1-4)GlcNAc(b1-4)[Fuc(a1-6)]GlcNAc
# Method in brief: as §1
# [27] = molecular target: Gal(b1-4)GlcNAc(b1-3)Gal(b1-4)GlcNAc(b1-3)Gal(b1-4)GlcNAc(b1-3)Gal(b1-4)GlcNAc(b1-3)Gal(b1-4)GlcNAc(b1-2)[Gal(b1-4)GlcNAc(b1-3)Gal(b1-4)GlcNAc(b1-3)Gal(b1-4)GlcNAc(b1-3)Gal(b1-4)GlcNAc(b1-3)Gal(b1-4)GlcNAc(b1-6)]Man(a1-6)[Gal(b1-4)GlcNAc(b1-3)Gal(b1-4)GlcNAc(b1-3)Gal(b1-4)GlcNAc(b1-3)Gal(b1-4)GlcNAc(b1-3)Gal(b1-4)GlcNAc(b1-2)Man(a1-3)]Man(b1-4)GlcNAc(b1-4)[Fuc(a1-6)]GlcNAc
# Method in brief: as §1
# [28] = molecular target: Gal(b1-4)GlcNAc(b1-3)[Fuc(a1-3)GlcNAc(b1-6)]Gal(b1-4)Glc
# Method in brief: as §1
# [29] = molecular target: Gal(b1-4)GlcNAc(b1-6)Gal(b1-4)GlcNAc
# Method in brief: as §1
# [30] = molecular target: Gal3S(b1-4)Glc
# Method in brief: as §1
# [31] = molecular target: Gal3S(b1-4)[Fuc(a1-3)]GlcNAc6S
# Method in brief: as §1
# [32] = molecular target: Gal3S6S(b1-4)GlcNAc6S
# Method in brief: as §1
# [33] = molecular target: Gal6S(b1-3)GlcNAc6S
# Method in brief: as §1
# [34] = molecular target: GalNAc(b1-3)Gal
# Method in brief: as §1
# [35] = molecular target: GalNAc(b1-4)GlcNAc
# Method in brief: as §1
# [36] = molecular target: Glc(a1-6)Glc(a1-6)Glc
# Method in brief: as §1
# [37] = molecular target: GlcNAc(b1-2)[GlcNAc(b1-4)]Man(a1-3)[GlcNAc(b1-4)][GlcNAc(b1-2)[GlcNAc(b1-6)]Man(a1-6)]Man(b1-4)GlcNAc(b1-4)[Fuc(a1-6)]GlcNAc
# Method in brief: as §1
# [38] = molecular target: GlcNAc(b1-2)[GlcNAc(b1-6)]Man(a1-6)[GlcNAc(b1-2)Man(a1-3)]Man(b1-4)GlcNAc(b1-4)[Fuc(a1-6)]GlcNAc
# Method in brief: as §1
# [39] = molecular target: GlcNAc(b1-3)Fuc
# Method in brief: as §1
# [40] = molecular target: GlcNAc(b1-3)Gal(b1-4)GlcNAc(b1-3)Gal(b1-4)GlcNAc(b1-2)[GlcNAc(b1-3)Gal(b1-4)GlcNAc(b1-3)Gal(b1-4)GlcNAc(b1-6)]Man(a1-6)[GlcNAc(b1-3)Gal(b1-4)GlcNAc(b1-3)Gal(b1-4)GlcNAc(b1-2)Man(a1-3)]Man(b1-4)GlcNAc(b1-4)[Fuc(a1-6)]GlcNAc
# Method in brief: as §1
# [41] = molecular target: GlcNAc(b1-3)Gal(b1-4)GlcNAc(b1-3)Gal(b1-4)GlcNAc(b1-3)Gal(b1-4)GlcNAc(b1-3)Gal(b1-4)GlcNAc(b1-2)Man(a1-3)[GlcNAc(b1-3)Gal(b1-4)GlcNAc(b1-3)Gal(b1-4)GlcNAc(b1-3)Gal(b1-4)GlcNAc(b1-3)Gal(b1-4)GlcNAc(b1-2)Man(a1-6)]Man(b1-4)GlcNAc(b1-4)GlcNAc
# Method in brief: as §1
# [42] = molecular target: Man(a1-2)Man(a1-6)[Man(a1-3)]Man(a1-6)[Man(a1-2)Man(a1-2)Man(a1-3)]Man
# Method in brief: as §1
# [43] = molecular target: Man(a1-3)[Man(a1-6)]Man(a1-6)[Man(a1-3)]Man(b1-4)GlcNAc(b1-4)GlcNAc
# Method in brief: as §1
# [44] = molecular target: Man(a1-6)Man
# Method in brief: as §1
# [45] = molecular target: Neu5Ac(a2-3)Gal(b1-3)GlcNAc(b1-6)GalNAc
# Method in brief: as §1
# [46] = molecular target: Neu5Ac(a2-3)Gal(b1-3)[Fuc(a1-4)]GlcNAc
# Method in brief: as §1
# [47] = molecular target: Neu5Ac(a2-3)GalNAc(b1-4)GlcNAc
# Method in brief: as §1
# [48] = molecular target: Neu5Ac(a2-3)[GalNAc(b1-4)]Gal(b1-4)GlcNAc(b1-3)GalNAc
# Method in brief: as §1
# [49] = molecular target: Neu5Ac(a2-6)Gal(b1-4)GlcNAc(b1-2)Man
# Method in brief: as §1
# [50] = molecular target: Neu5Ac(a2-6)Gal(b1-4)GlcNAc(b1-2)Man(a1-3)Man(b1-4)GlcNAc(b1-4)GlcNAc
# Method in brief: as §1
# [51] = molecular target: Neu5Ac(a2-6)Gal(b1-4)GlcNAc(b1-2)Man(a1-6)[GlcNAc(b1-2)Man(a1-3)]Man(b1-4)GlcNAc(b1-4)GlcNAc
# Method in brief: as §1
# [52] = molecular target: Neu5Ac(a2-6)Gal(b1-4)GlcNAc(b1-2)Man(a1-6)[Man(a1-3)]Man(b1-4)GlcNAc(b1-4)GlcNAc
# Method in brief: as §1
# [53] = molecular target: Neu5Ac(a2-6)Gal(b1-4)GlcNAc(b1-3)GalNAc
# Method in brief: as §1
# [54] = molecular target: Neu5Ac(a2-6)GlcNAc(b1-4)GlcNAc(b1-4)GlcNAc
# Method in brief: as §1
binder,measurement,setting,value
FimA-N3 (Actinomyces oris) (protein) MHHHHHHSSGVDLGTENLYFQSNAGLQGAQFQLYKAKNAYANTCSNEKEGAPIAINGQTTLTTDAQGAIDIKGLFISDSIDGADRDNQVNAMERCYVLVETKAPAGYVLPAGNGAATPVKVKAGEETTDN,glycan array binding signal (z-score),[1],5.62
same,glycan array binding signal (z-score),[2],-0.196
same,glycan array binding signal (z-score),[3],-0.472
same,glycan array binding signal (z-score),[4],0.307
same,glycan array binding signal (z-score),[5],-0.378
same,glycan array binding signal (z-score),[6],-0.364
same,glycan array binding signal (z-score),[7],0.505
same,glycan array binding signal (z-score),[8],-0.493
same,glycan array binding signal (z-score),[9],-0.369
same,glycan array binding signal (z-score),[10],4.08
same,glycan array binding signal (z-score),[11],-0.128
same,glycan array binding signal (z-score),[12],0.243
same,glycan array binding signal (z-score),[13],-0.667
same,glycan array binding signal (z-score),[14],-0.264
same,glycan array binding signal (z-score),[15],-0.388
same,glycan array binding signal (z-score),[16],0.999
same,glycan array binding signal (z-score),[17],-0.367
same,glycan array binding signal (z-score),[18],3.23
same,glycan array binding signal (z-score),[19],-0.37
same,glycan array binding signal (z-score),[20],2.94
same,glycan array binding signal (z-score),[21],-0.259
same,glycan array binding signal (z-score),[22],-0.563
same,glycan array binding signal (z-score),[23],-0.587
same,glycan array binding signal (z-score),[24],-0.058
same,glycan array binding signal (z-score),[25],-0.618
same,glycan array binding signal (z-score),[26],-0.021
same,glycan array binding signal (z-score),[27],4.26
same,glycan array binding signal (z-score),[28],-0.038
same,glycan array binding signal (z-score),[29],-0.237
same,glycan array binding signal (z-score),[30],0.681
same,glycan array binding signal (z-score),[31],4.34
same,glycan array binding signal (z-score),[32],-0.339
same,glycan array binding signal (z-score),[33],-0.446
same,glycan array binding signal (z-score),[34],2.63
same,glycan array binding signal (z-score),[35],-0.022
same,glycan array binding signal (z-score),[36],-0.527
same,glycan array binding signal (z-score),[37],-0.394
same,glycan array binding signal (z-score),[38],-0.252
same,glycan array binding signal (z-score),[39],3.03
same,glycan array binding signal (z-score),[40],0.202
same,glycan array binding signal (z-score),[41],-0.047
same,glycan array binding signal (z-score),[42],-0.315
same,glycan array binding signal (z-score),[43],-0.253
same,glycan array binding signal (z-score),[44],3.05
same,glycan array binding signal (z-score),[45],0.038
same,glycan array binding signal (z-score),[46],15.7
same,glycan array binding signal (z-score),[47],-0.492
same,glycan array binding signal (z-score),[48],-0.212
same,glycan array binding signal (z-score),[49],-0.531
same,glycan array binding signal (z-score),[50],-0.045
same,glycan array binding signal (z-score),[51],0.223
same,glycan array binding signal (z-score),[52],0.03
same,glycan array binding signal (z-score),[53],-0.16
same,glycan array binding signal (z-score),[54],2.65
